Consider 14 compounds from PubChem BioAssay AID743381 (National Center for Advancing Translational Sciences (NCATS), 2014).

Molecules are shown by their SMILES. Records with an inconclusive call do not appear. Calls of active or inactive are those of the source. Calls come from the whole dose curve; as a rule, active = well fitted inhibition curve with a large enough effect; inconclusive = small, poorly fitted or top-dose-only effect; inactive = flat fitted curve, though single readings scatter.

Sequence of Phosphatidylinositol 5-phosphate 4-kinase type-2 alpha (Homo sapiens) (P48426 whole entry, looked up, canonical isoform): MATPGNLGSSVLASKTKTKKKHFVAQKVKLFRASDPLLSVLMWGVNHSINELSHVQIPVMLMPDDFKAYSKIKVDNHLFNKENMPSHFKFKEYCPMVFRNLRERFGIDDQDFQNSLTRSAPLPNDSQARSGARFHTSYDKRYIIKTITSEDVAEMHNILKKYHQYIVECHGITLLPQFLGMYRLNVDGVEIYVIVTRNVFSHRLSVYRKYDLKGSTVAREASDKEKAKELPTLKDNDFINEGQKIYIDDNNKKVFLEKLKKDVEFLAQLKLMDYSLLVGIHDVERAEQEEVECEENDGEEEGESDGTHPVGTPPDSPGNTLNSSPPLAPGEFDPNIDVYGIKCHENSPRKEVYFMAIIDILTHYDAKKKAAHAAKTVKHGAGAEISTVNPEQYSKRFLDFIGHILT

This assay has as its target Phosphatidylinositol 5-phosphate 4-kinase type-2 alpha (Homo sapiens) (UniProt P48426). The experiment in a line: qHTS for Inhibitors of PI5P4K: PI5P4K-alpha Confirmatory Assay for Probe SAR. The settings on record: Purified PI5P4Kalpha, ADP-Glo luminescence, 60 min; series mostly up to 76.9 µM; activity change, negative = inhibition: at the top concentration. From the text: In addition to finding PI5P, we discovered the type II phosphatidylinositol 5-phosphate 4-kinase (PI5P4K) family (alpha, beta, gamma isoforms) that catalyze the conversion of PI5P to PI(4,5)P2. Alternatively, PI(4,5)P2 can also be synthesized through phosphatidylinositol-4-phosphate (PI4P) by the type I phosphatidylinositol 4-phosphate 5-kinases (PI4P5K). These PI5P4K enzymes therefore represent one way by which cells can regulate endogenous PI5P levels and play important roles in insulin signaling and in stress responses. […] A qHTS PI5P4Kalpha ADP-Glo assay was developed to identify specific modulators of human PI5P4K, phosphatidylinositol-5-phosphate 4-kinase (Type II PIPK). This assay was screened against the MLSMR containing ~400,000 small molecules (PubChem AID 652105). The same assay was used to validate subsequent Medicinal Chemistry efforts on the active compounds and its analogs. Inhibition of the enzyme activity (signal decrease) is the desired outcome for this assay. Davis et al., PLoS One. 2013; 8(1):e54127. NIH Chemical Genomics Center [NCGC] NIH Molecular Libraries Probe Centers Network [MLPCN] MLPCN Grant: MH096575 Assay Submitter (PI): Atsuo Sasaki, Beth Israel Deaconess Medical Center
Two microliter of PI5P4Kalpha/substrate buffer (columns 1-2, 5-48) was dispensed into Greiner white solid bottom 1536-well assay plates; column 3 received only PI5P4Kalpha buffer as no substrate control; column 4 receives only substrate buffer as no PI5P4Kalpha controls. Final assay buffer consists of 0.038 M HEPES pH 7.4, 0.28 mM EGTA, 0.1 % CHAPS, and 5% DMSO (final concentration). Compounds were then transferred via Kalypsys pin tool equipped with 1536-pin array. Following addition of compound, 1 uL of ATP (5 uM final concentration) was added to initiate the reaction. ATP was diluted in an assay buffer consisting of 0.02 M HEPES pH 7.4, 60 mM MgCl2, 15 uM ATP, and 0.1% CHAPS. The plates were then incubated at room temperature for 60 minutes. ADP-Glo reagent 1 was added and plates incubated for 45 minutes. ADP-Glo reagent 2 was added and the plates were incubated for 30 minutes. The plates were transferred to a ViewLux high-throughput CCD imager (PerkinElmer) wherein single end-point measurements of luminescence were acquired using a clear filter.
(qHTS replaces the single test concentration by a dilution series.)
For the compound `O=C1Nc2ccccc2/C1=C\c1ccc(O)c(F)c1`, the Potency was 2180 nM (active).
Regarding `O=C1Nc2ccccc2/C1=C/c1cccc(C(=O)O)c1`, the Potency was 10900 nM (active).
On the same count and under the same terms, to `COc1ccc(/C=C2/C(=O)Nc3ccccc32)cc1O` belongs 772 nM (active); to `O=C1Nc2ccccc2/C1=C/c1cc(Cl)c(O)c(Cl)c1`, 867 nM (active); to `O=C1Nc2ccccc2/C1=C\c1cc(Br)c(O)c(Br)c1`, 1220 nM (active).
On to `Cc1cccc2c1NC(=O)/C2=C/c1cc(Cl)c(O)c(Cl)c1`, for which the Potency was 547 nM (active).
In the case of `O=C1Nc2ccccc2C12CC2c1cc(Cl)c(O)c(Cl)c1` (centres undefined), the Potency is 10900 nM (active).
As to `O=C1Nc2ccccc2/C1=C/c1ccc[nH]1`, the “activity change, negative = inhibition” value is 11% (inactive).
`COc1cc(/C=C2\C(=O)Nc3ccccc32)ccc1O`: the Potency was 19400 nM (active).
Same read-out and setting: as for `COc1cc(/C=C2/C(=O)Nc3ccccc32)cc(OC)c1O`, the figure is 30700 nM (active); as for `O=C1Nc2cccc(Cl)c2/C1=C\c1cc(Cl)c(O)c(Cl)c1`, 3070 nM (active).
The same measure, in the same setting: to `O=C1Nc2ccccc2/C1=C\c1cc(F)c(O)c(F)c1` belongs 487 nM (active); to `O=C1Nc2ccccc2/C1=C\c1ccc([N+](=O)[O-])cc1`, 2740 nM (active); to `O=C1Nc2ccccc2/C1=C\c1ccc(O)cc1`, 24400 nM (active).
